This is an account of results in PubChem BioAssay.

For experiment [1], the system named is Plasmodium falciparum Sir2 (PF13_0152, Sir2A). The experiment in a line: Plasmodium falciparum Sir2A binding compounds – biochemical, small-molecule microarray, 635 nm fluorescence, primary screen (AID 1098).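 Note: score merges spot fluorescence intensity with its signal-to-noise ratio.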 To be noted: fluorescence 635 nm, higher = more signal.
Experiment [2] in a line: probe aDKK1 binding to arrayed compounds – biochemical, biotinylated probe, 635/667 nm fluorescence, primary screen (AID 1099).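 Note: score merges 667nm spot fluorescence with signal to noise across triplicate slides.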 Conditions: small-molecule microarray, higher = more signal.
Experiment [3] can be described thus: probe aCHRDL2 binding to arrayed compounds – biochemical, biotinylated probe, 635/667 nm fluorescence, primary screen (AID 1100). To be noted: small-molecule microarray, higher = more signal.
Experiment [4] is described as follows: change in splice reporter luminescence, either direction, cell-based, HEK293, spliceosome inhibition project, primary screen (AID 1101).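 Note: HEK293 cells carrying a splicing-competent luciferase reporter gene; test concentration not given here.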 Conditions: HEK293 splicing luciferase reporter, 24 h, higher = more signal, called active from +8 up or from −8 down.
For experiment [5], the target named is Fibroblast growth factor 10 (Homo sapiens) (UniProt O15520). Briefly: compounds binding fibroblast growth factor 10 – biochemical, small-molecule microarray, 635 nm fluorescence, primary screen (AID 1102). To be noted: FGF10 binding, fluorescence 635 nm, higher = more signal.
Experiment [6] concerns glycogen synthase kinase-3 (GSK3A per assay name; protocol says GSK3B). Briefly: compounds binding glycogen synthase kinase-3 – biochemical, small-molecule microarray, 635 nm fluorescence, GSK3A, primary screen (AID 1103). Note: the record names both GSK3A and GSK3B. To be noted: fluorescence 635 nm, higher = more signal.
Experiment [7] has as its target Epidermal growth factor receptor (Homo sapiens) (UniProt P00533). Briefly: compounds binding epidermal growth factor receptor – biochemical, small-molecule microarray, 635 nm fluorescence, primary screen (AID 1104).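 Note: score merges 667 nm emission intensity with spot signal to noise over triplicate slides.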 Conditions: EGFR binding, higher = more signal.
Experiment [8] addresses Follistatin-related protein 3 (Homo sapiens) (UniProt O95633). Briefly: compounds binding follistatin-related protein 3 – biochemical, small-molecule microarray, 635 nm fluorescence, primary screen (AID 1105).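 Note: score merges emission near 667 nm and signal to noise per printed spot across three slides.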 Conditions: FSTL3 binding, higher = more signal.
Experiment [9] has as its target Dickkopf-related protein 1 (Homo sapiens) (UniProt O94907). The experiment in a line: small molecules binding DKK1 protein – biochemical, small-molecule microarray, 635 nm fluorescence scan, primary screen (AID 1106).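 Note: score merges emission near 667 nm with signal to noise over three replicate slides.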 Conditions: higher = more signal.
The subject of experiment [10] is Inhibin beta A chain (activin A). The experiment in a line: small molecules binding activin A – biochemical, small-molecule microarray, 635 nm fluorescence scan, primary screen (AID 1107).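 Note: mouse activin A protein probed at 4.33 µg/mL on printed slides; score merges bound-protein fluorescence near 667 nm with spot signal-to-noise.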 Conditions: INHBA, higher = more signal.
In experiment [11] the test system is Human papillomavirus type 1a protein E7 (residues 44-93). Briefly: small molecules binding HPV E7 44-93 – biochemical, small-molecule microarray, residues 44-93, 635 nm fluorescence, primary screen (AID 1108).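 Note: E7 fragment applied at 1 µg/mL in TBST for 1 h at 4 C; score combines spot fluorescence with its signal to noise ratio.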 Conditions: fluorescence 635 nm, higher = more signal.
Experiment [12] is described as follows: hepatitis C replication reporter changes, two-sided – Huh7 cells, luciferase reporter, HCV replication inhibitor project, primary screen (AID 1109).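 Note: huh7 hepatoma cells harbouring a luciferase neomycin HCV replicon reporter; luciferase luminescence as measure of HCV replicon replication; test concentration not given here.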 To be noted: Huh7 HCV replicon luciferase reporter, 48 h; higher = more signal.
Experiment [13] has as its target Left-right determination factor 2 (Homo sapiens) (UniProt O00292). Briefly: small molecules binding LEFTY2 protein – biochemical, small-molecule microarray, 635 nm fluorescence scan, primary screen (AID 1110). To be noted: higher = more signal.
For experiment [14], the target named is Calmodulin-1 (Homo sapiens) (UniProt P0DP23). The experiment in a line: small molecules binding calmodulin-1 with EGTA – biochemical, small-molecule microarray, Cy5-labelled CALM1, profiling panel (AID 1111).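 Note: labelled calmodulin applied in Tris saline Tween buffer holding calcium plus EGTA and DTT.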 Conditions: Cy5-CALM1 binding fluorescence, higher = more signal.
Experiment [15] shares this target. The experiment in a line: small molecules binding Ca-loaded calmodulin-1 – biochemical, small-molecule microarray, Cy5-labelled CALM1, plus calcium, artefact control for SMM control-protein annotation, profiling panel (AID 1112).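 Note: score merges spot fluorescence with signal to noise from triplicate slides.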 To be noted: Cy5-CALM1 binding fluorescence, higher = more signal.
A short description of experiment [16]: probe aWnt5a binding to arrayed compounds – biochemical, biotinylated probe, 635/667 nm fluorescence, primary screen (AID 1113).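 Note: score merges 667 nm fluorescence intensity with signal-to-noise per printed feature.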 To be noted: small-molecule microarray, higher = more signal.
Experiment [17] in a line: probe aShh binding to arrayed compounds – biochemical, biotinylated probe, 635/667 nm fluorescence, primary screen (AID 1114).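 Note: probe is biotin-labelled aShh protein from a stem cell growth factor screen; measures binding of labelled protein to compounds printed on the slide; score merges feature fluorescence at 667 nm with signal-to-noise.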 Conditions: small-molecule microarray, higher = more signal.
Experiment [18] can be described thus: probe aNog binding to arrayed compounds – biochemical, biotinylated probe, 635/667 nm fluorescence, primary screen (AID 1115).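 Note: probe is biotinylated aNog protein used at 0.15 µg/mL for 1 h at 4 C; z-score combines 667 nm fluorescence of each spot with its signal to noise.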 Conditions: small-molecule microarray, higher = more signal.
Experiment [19] concerns the target Torsin-1A-interacting protein 1 (Homo sapiens) (UniProt Q5JTV8). The experiment in a line: compound microarray binding of lysate hLAP1 – cell lysate, small-molecule microarray, COS7 lysate, 635/667 nm fluorescence, primary screen (AID 1116). To be noted: 635 nm fluorescence, higher = more signal.
Experiment [20] concerns the target Alpha-bungarotoxin (Bungarus multicinctus) (UniProt P60615). The experiment in a line: compounds binding labelled alpha-BTX control protein – biochemical, small-molecule microarray, Alexa647 label, 635/667 nm fluorescence, artefact control for SMM control protein annotation, profiling panel (AID 1117). Conditions: alpha-BTX-A647 binding fluorescence, higher = more signal.

Activity calls are given as the source filed them.

Sequence of Left-right determination factor 2 (Homo sapiens) (O00292 whole entry, looked up): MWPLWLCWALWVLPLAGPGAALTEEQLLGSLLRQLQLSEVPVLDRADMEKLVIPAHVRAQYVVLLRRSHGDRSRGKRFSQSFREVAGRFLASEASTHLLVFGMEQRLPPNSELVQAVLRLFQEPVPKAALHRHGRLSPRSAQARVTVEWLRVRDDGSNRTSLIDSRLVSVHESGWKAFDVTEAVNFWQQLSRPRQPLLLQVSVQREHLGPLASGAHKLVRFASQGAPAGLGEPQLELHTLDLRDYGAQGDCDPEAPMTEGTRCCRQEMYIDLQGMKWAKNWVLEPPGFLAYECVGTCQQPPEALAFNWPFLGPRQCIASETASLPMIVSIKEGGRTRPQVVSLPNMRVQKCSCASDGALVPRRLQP
Sequence of Alpha-bungarotoxin (Bungarus multicinctus) (P60615 whole entry, looked up): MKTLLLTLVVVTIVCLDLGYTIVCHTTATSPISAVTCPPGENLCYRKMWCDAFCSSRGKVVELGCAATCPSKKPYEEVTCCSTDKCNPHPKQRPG
Sequence of Dickkopf-related protein 1 (Homo sapiens) (O94907 whole entry, looked up): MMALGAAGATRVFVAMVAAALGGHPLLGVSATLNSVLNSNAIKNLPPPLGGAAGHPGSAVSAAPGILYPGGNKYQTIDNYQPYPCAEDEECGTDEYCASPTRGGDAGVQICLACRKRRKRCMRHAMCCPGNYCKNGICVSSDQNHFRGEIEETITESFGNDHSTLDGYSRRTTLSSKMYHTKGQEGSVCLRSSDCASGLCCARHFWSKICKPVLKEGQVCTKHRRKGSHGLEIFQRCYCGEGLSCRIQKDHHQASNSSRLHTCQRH
Sequence of Epidermal growth factor receptor (Homo sapiens) (P00533 whole entry, looked up): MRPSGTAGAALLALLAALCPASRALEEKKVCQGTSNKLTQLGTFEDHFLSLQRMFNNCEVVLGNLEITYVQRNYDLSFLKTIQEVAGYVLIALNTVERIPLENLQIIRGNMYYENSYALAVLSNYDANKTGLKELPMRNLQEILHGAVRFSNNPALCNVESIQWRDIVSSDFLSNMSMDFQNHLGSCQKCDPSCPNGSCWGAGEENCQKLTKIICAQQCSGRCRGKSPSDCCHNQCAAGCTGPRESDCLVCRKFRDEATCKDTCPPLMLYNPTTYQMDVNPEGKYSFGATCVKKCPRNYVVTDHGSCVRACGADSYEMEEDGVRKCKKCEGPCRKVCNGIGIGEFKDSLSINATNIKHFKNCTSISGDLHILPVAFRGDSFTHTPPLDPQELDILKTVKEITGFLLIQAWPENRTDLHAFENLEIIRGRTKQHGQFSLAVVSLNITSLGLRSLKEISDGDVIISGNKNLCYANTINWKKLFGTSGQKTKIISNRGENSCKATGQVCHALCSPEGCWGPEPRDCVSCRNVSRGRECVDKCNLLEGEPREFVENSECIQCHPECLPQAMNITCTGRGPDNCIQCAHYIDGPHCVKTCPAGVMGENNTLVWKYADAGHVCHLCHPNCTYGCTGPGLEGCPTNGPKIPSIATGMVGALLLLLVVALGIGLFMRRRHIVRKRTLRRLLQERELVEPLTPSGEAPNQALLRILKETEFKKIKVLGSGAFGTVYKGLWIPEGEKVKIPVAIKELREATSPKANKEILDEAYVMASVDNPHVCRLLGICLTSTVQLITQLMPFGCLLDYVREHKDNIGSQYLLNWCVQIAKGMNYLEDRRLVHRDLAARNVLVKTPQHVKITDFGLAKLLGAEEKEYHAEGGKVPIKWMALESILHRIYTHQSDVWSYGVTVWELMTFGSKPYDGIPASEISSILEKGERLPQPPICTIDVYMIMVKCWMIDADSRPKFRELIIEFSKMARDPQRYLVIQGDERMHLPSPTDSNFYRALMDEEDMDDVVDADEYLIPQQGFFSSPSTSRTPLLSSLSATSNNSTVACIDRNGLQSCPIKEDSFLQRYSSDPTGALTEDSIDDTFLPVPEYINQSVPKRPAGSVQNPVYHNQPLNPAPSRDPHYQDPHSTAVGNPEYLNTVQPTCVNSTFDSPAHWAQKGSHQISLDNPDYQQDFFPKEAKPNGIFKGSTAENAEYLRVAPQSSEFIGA
Sequence of Follistatin-related protein 3 (Homo sapiens) (O95633 whole entry, looked up): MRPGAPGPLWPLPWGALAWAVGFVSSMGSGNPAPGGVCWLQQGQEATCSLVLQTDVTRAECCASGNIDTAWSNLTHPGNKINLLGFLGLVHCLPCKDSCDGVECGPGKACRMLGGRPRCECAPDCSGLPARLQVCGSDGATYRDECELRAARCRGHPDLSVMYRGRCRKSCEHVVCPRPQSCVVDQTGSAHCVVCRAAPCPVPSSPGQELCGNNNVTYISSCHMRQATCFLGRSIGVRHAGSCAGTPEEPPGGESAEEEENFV
Sequence of Fibroblast growth factor 10 (Homo sapiens) (O15520 whole entry, looked up): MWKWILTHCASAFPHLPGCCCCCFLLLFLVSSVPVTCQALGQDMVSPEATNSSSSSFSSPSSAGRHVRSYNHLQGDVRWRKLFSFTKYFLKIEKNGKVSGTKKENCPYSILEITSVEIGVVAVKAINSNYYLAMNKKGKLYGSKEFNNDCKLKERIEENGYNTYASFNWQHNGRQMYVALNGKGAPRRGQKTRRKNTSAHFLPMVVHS
Sequence of Torsin-1A-interacting protein 1 (Homo sapiens) (Q5JTV8 whole entry, looked up): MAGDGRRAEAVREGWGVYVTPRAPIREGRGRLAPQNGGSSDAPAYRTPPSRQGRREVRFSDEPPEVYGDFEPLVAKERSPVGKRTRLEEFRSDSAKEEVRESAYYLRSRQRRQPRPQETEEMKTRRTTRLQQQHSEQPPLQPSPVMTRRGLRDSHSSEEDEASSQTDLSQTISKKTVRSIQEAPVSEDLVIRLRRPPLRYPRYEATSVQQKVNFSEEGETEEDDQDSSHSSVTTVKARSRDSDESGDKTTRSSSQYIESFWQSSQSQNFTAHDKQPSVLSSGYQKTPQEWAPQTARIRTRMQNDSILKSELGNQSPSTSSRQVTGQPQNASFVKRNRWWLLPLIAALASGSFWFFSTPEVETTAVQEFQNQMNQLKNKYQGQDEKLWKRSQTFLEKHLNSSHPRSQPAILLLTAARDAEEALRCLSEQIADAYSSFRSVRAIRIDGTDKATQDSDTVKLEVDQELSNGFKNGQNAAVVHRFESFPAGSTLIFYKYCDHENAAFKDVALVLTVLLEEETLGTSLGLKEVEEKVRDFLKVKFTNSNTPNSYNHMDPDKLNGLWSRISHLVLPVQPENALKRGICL

For the compound `O=C(OCc1ccccc1)C1=CCC2c3[nH]c4ccccc4c3C(=O)C1N2S(=O)(=O)c1ccccc1[N+](=O)[O-]` (stereo not given), the composite z-score in experiment [1] turned out to be 1.42; in experiment [2] it was 0.332; in experiment [3], 0.381; in experiment [5], 1.33; in experiment [6], 1.32; in experiment [7] it was 0.727. Besides, the composite z-score in experiment [8] worked out at 1.42; in [9] it was 0.109; in experiment [10], 0.618; in experiment [11], 1.42; in experiment [13] it was 0.831; in experiment [14], 0.418. The composite z-score in experiment [15] is -0.369; in [16], 0.0597; in experiment [17], 0.14; in [18] it was -0.549; in experiment [19], 0.432; in [20] it was 0.584. Moreover, the z-score was -0.00197 (inactive) in experiment [4] and -2.6 in [12].
On to `COc1ccc([Si](C)(C)[C@@H]2[C@@H](CC(=O)N3CCC[C@H]3CO)O[C@]3(C(=O)N(c4ccccc4)c4ccccc43)[C@H]2C)cc1`, for which the composite z-score in experiment [1] was 0.977; in experiment [2] it was 0.0231; in experiment [3], -0.169; in [5] it was 0.613; in [6] it was 1.23; in [7], 0.501. Also, the composite z-score came out at 1.4 in [8]; 0.85 in experiment [9]; 0.748 in experiment [10]; 1.36 in experiment [11]; 0.751 in experiment [13]; 0.528 in experiment [14]. Also, the composite z-score was -0.143 in experiment [15]; -0.124 in [16]; 0.0328 in experiment [17]; -0.0047 in experiment [18]; 0.691 in experiment [19]; 1.09 in [20]. The values for the z-score in experiment [4] and in experiment [12] were -2.29 (inactive) and -0.417, respectively.
`CC(C)C(=C=CC[C@H](O)c1ccc(OCCO)cc1)CCO`: the composite z-score in experiment [1] came out at 1.42; in experiment [2], 0.0229; in [3] it was 0.0152; in experiment [5] it was 0.835; in [6] it was 0.145; in [7], 0.0098. Further, the composite z-score amounted to 0.842 in experiment [8]; 0.296 in experiment [9]; 0.943 in experiment [10]; 1.39 in [11]; 0.131 in [13]; 0.219 in experiment [14]. For the same compound, the composite z-score in experiment [15] is -0.729; in experiment [16], -0.0107; in experiment [17], 0.163; in [18], 0.508; in experiment [19] it was 0.828; in [20], 0.663. Moreover, the z-score in experiment [4] was 0.0477 (inactive); in experiment [12], -0.119.
Consider `CC(C)C(O)C1C=CC2C(=O)NC(=O)C2N1Nc1ccc(Cl)cc1Cl` (stereo not given), for which the composite z-score in experiment [1] was 0.686; in experiment [2], 1.2; in experiment [3], 1.37; in [5] it was -0.0826; in experiment [6] it was -0.234; in [7], -0.0718. The composite z-score in [8] was -0.265; in experiment [9], -0.939; in [10], 1.47; in experiment [11], -0.898; in experiment [13] it was -0.226; in experiment [14], 1.5. For the same compound, the composite z-score in [15] was 1.23; in [16], -0.0944; in [17] it was -0.296; in experiment [18], 0.0266; in [19], 1.91; in experiment [20], 0.712. Also, the z-score was 1.54 (inactive) in [4] and -0.88 in experiment [12].
For `COC(=O)[C@@]1(Cc2ccc(OC)cc2)[C@H]2c3cc(C(=O)N(C)C)n(Cc4ccc(S(C)(=O)=O)cc4)c3C[C@H]2CN1C(=O)c1ccccc1`, the composite z-score in experiment [1] was 1.29; in experiment [2], 0.511; in experiment [3], 0.573; in experiment [5], -0.0911; in [6] it was 0.904; in experiment [7] it was -0.0743. Moreover, the composite z-score is 1.08 in experiment [8]; 0.0527 in experiment [9]; 1.16 in experiment [10]; 1.41 in experiment [11]; -0.0612 in experiment [13]; 1.36 in experiment [14]. Moreover, the composite z-score in experiment [15] is 0.798; in experiment [16] it was -0.242; in experiment [17] it was -0.405; in experiment [18] it was -0.21; in [19], 1.28; in experiment [20], -0.0416. Also, the z-score in experiment [4] is -0.109 (inactive); in experiment [12], -1.63.
As for `O=C1O[C@H](c2ccccc2)[C@H](c2ccccc2)N2[C@H]1[C@@H](C(=O)N1CCCCCCC1)[C@]1(C(=O)Nc3ccc(C#CC4=CCCCC4)cc31)[C@H]2c1ccc(OCCO)cc1`, the composite z-score turned out to be 1.87 in experiment [1]; 2.63 in experiment [2]; 1.36 in [3]; 1.46 in [5]; 1.36 in experiment [6]; 1.68 in [7]. In addition, the composite z-score in [8] was determined as 1.66; in experiment [9], 2.4; in [10], 1.88; in experiment [11], 1.54; in experiment [13], 1.63; in experiment [14], 2.6. Also, the composite z-score in experiment [15] came out at 1.28; in experiment [16], 1.32; in experiment [17], 3.1; in experiment [18], 2.93; in [19] it was 3.47; in experiment [20], 3.42. In addition, the z-score in experiment [4] is -1.68 (inactive); in [12] it was -2.06.
